# Screening results deposited in PubChem BioAssay by several laboratories.
# CYP2C9 inhib – inhibitors of human CYP2C9. P11712. CYP2C9 Supersomes, luciferin-H conversion, luminescence. actives 20% (n = 96,000). inhibition, % at 5 µM;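 active means blocking of liver enzyme CYP2C9 beyond about 50% at 5 µM, limit read from the data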
# Target sequence (P11712 whole entry, looked up): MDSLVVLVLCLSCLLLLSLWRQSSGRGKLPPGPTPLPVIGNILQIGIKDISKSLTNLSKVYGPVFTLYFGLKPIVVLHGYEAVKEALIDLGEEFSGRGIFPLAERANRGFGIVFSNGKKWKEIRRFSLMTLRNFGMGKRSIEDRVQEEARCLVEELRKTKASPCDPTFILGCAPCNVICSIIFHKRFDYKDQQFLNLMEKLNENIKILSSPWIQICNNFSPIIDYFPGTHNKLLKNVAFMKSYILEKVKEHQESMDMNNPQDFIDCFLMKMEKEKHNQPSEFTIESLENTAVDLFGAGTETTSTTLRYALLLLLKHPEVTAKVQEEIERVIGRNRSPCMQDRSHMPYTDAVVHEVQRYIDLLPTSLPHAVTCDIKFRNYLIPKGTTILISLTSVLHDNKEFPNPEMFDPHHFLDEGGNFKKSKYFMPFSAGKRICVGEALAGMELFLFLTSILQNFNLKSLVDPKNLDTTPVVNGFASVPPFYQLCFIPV
# Cav32 inh – inhibitors of human Cav3.2 T-type calcium channel. B-score at 10 µM. Cav3.2-expressing cells, Fluo-4 calcium fluorescence FDSS; active compounds read low. actives 4% (n = 100,000). AID 449739. O95180;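 active means single-dose well whose peak fluorescence ratio is a statistical outlier from its plate by either plate-standardised score or position-corrected B-score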
# CYP2C19 inh – blocks human cytochrome P450 2C19; actives 21% (n = 96,000); AID 778; inhibition, % at 5 µM; CYP2C19 Supersomes, luciferin-H EGE luminescence, 30 min;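 active means CYP2C19 inhibition above a set limit at 5 µM in the primary screen, cut at about 50% in these data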;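 further: plate controls were negative control wells for no effect and 2.5 mM tranylcypromine positive control for full effect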
# CYP2C19 act – increases human CYP2C19 enzyme activity | P33261 | recombinant CYP2C19, luciferin-H EGE luminescence; active compounds read high; 0 = fully inhibited enzyme, 1 = untreated enzyme | activation factor at 5 µM | 96,000 tested, under 10 active | AID 1025;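 active means activation factor of at least 2 at 5 µM in the primary screen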;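 further: 0 = wells with 2.5 mM tranylcypromine and 1 = vehicle-only wells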
# CYP2C9 activ – activators of human CYP2C9; actives 1.4% (n = 96,000); activation factor at 5 µM; recombinant CYP2C9, luciferin-H conversion, luminescence; active compounds read high; factor 1 = untreated enzyme, 0 = blocked; AID 1024; P11712;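 active means activation factor of 2 or more for CYP2C9 at a 5 µM dose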;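 further: 0 = sulfaphenazole-blocked wells and 1 = vehicle-only wells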
# Active calls of the source: *; . = no result shown. Shown are actives, neighbours in structure and some others; about 27% of the full set was active somewhere.
SMILES,CYP2C9 inhib,Cav32 inh,CYP2C19 inh,CYP2C19 act,CYP2C9 activ
CCCOC(=O)/C(C(N)=NCc1ccccc1)=C(\O)OCCC,35,-2.1,42,0.6,0.7
CSc1nnc(-c2cnccn2)n1CCCN1CCCC1=O,4,0.43,0,1,1
CCCCCCc1cc2cc(C(N)=O)c(=N)oc2cc1O,47,-11*,5,0.9,0.5
Cc1ccccc1C(=O)N1CCC(C(N)=O)CC1,8,0.49,0,1,0.9
Cc1nn(Cc2ccccc2Cl)c(C)c1C(=O)N1CCN(c2ccccc2)CC1,72*,-1.7,62*,0.4,0.3
CCOC(=O)c1c(C)[nH]c(C)c1C(=O)COc1ccc(NC(=O)c2ccco2)cc1,93*,0.21,88*,0.1,0.1
Cc1nc2cc(NC(=O)COc3ccccc3C#N)ccc2n1-c1ccccc1,20,-0.64,18,0.8,0.8
Cc1ccc(OCc2nc(C#N)c(NCc3ccco3)o2)cc1,100*,-3.4,90*,0.1,0
Cc1ccc(-c2nnc(N3CCN(C(=O)CN4C(=O)c5ccccc5C4=O)CC3)c3ccccc23)cc1,.,0.041,.,.,.
O=C(NNC(=O)[C@@H]1CCCC[C@@H]1C(=O)O)c1cccs1,.,-0.016,.,.,.
Cc1nc(SCC(=O)NCCc2ccccc2)nc(C)c1C,-7,0.21,80*,0.2,1.1
COc1ccc(OC)c(S(=O)(=O)Nc2ccccc2SC)c1,.,-0.62,.,.,.
O=C(CSc1nc(C2CC2)nc2ccccc12)N1c2ccccc2Sc2ccc(C(F)(F)F)cc21,92*,-1.8,11,0.9,0.1
CN(C)c1ccnc(-n2cccc2/C=N/OCc2ccccc2)c1C#N,36,-0.5,96*,0,0.6
COc1ccc(OC)c(C2C(C(=O)Nc3nc4ccccc4s3)=C(C)NC3=C2C(=O)CCC3)c1 (centres undefined),74*,-7.5*,64*,0.4,0.3
Cc1onc(-c2ccccc2)c1C(=O)NCC1COc2ccccc2O1 (centres undefined),43,-0.028,79*,0.2,0.6
CCn1c(SCc2cccc(C(F)(F)F)c2)nnc1-c1ccco1,.,-0.76,.,.,.
Cc1ccc2c(c1)N(CC(=O)NCc1cccs1)C(=O)CO2,-18,0.059,68*,0.3,1.2
C=CCn1c(SCC(=O)Nc2cc(C)ccc2C)nnc1-c1cnccn1,3,0.52,83*,0.2,1
N#Cc1ccc(-c2ccc(OCC(O)Cn3nnc4ccccc43)cc2)cc1 (centres undefined),.,1.1,.,.,.
CCOC(=O)C1=C(C)NC(=O)NC1c1cc(C)sc1C (centres undefined),0,1.1,7,0.9,1
CC1(C)CC(n2c(NCCO)nc3c(c2=O)C2(CCCC2)Cc2ccccc2-3)CCO1 (centres undefined),84*,-4.3*,84*,0.2,0.2
COc1ccc(CCNCc2csc3nc4ccccc4n23)cc1OC,25,0.6,20,0.8,0.8
Cc1cc(C)n(CCCNC(=O)c2ccc(S(=O)(=O)NCc3ccco3)cc2)n1,50*,.,10,0.9,0.5
COCCSc1ccccc1C(=O)NCc1ccc2c(c1)OCO2,24,0.94,48,0.5,0.8
SMILES,CYP2C9 inhib,Cav32 inh,CYP2C19 inh,CYP2C19 act,CYP2C9 activ
CCOc1ccc2nc(NC(NC(=O)CC)(C(=O)OC)C(F)(F)F)sc2c1 (centres undefined),44,0.014,70*,0.3,0.6
O=C(Cc1c(O)c2ccccc2[nH]c1=O)OC1CCCCC1,-1,-0.084,-1,1,1
Cc1nnc2c3ccccc3c(-c3cccc4ccccc34)nn12,8,-1.4,61*,0.4,0.9
CC1(C)CC(=O)C=C(c2cccnc2)C1,.,0.96,.,.,.
COc1ccc(OCc2nnc(SC3CCOC3=O)n2-c2ccccc2)cc1 (centres undefined),27,0.13,84*,0.2,0.7
CCCCOc1ccccc1-c1cc(C(=O)O)[nH]n1,0,.,-12,1.1,1
COCCn1c(=S)[nH]c2cc(C(=O)NC(C)C)ccc2c1=O,15,-0.53,22,0.8,0.9
O=C(O)C1C2C=CC(C2)C1C(=O)OCc1ccccc1 (centres undefined),-1,0.083,-9,1.1,1
COC(=O)CCSCC(=O)Nc1nnc(C)s1,-14,0.61,-18,1.2,1.1
CN=C(Nc1ccc2c(c1)OCO2)SC1CC(=O)N(c2ccccc2)C1=O (centres undefined),.,-3.6,.,.,.
CCCC(c1nnnn1Cc1ccco1)N1CCN(c2cc(Cl)ccc2C)CC1 (centres undefined),60*,-6.9*,42,0.6,0.4
Cc1ccc(-c2nc3cnccn3c2Nc2ccc3c(c2)OCCO3)o1,72*,-2.4,87*,0.1,0.3
O=C(Nc1nc(-c2ccccc2)cs1)c1cccnc1,37,0.72,67*,0.3,0.6
CC(C)(C)c1cc2cccnc2n1Cc1cccc(Cl)c1,16,.,48,0.5,0.8
CN(c1ccc(C(=O)NCCSCc2ccccc2)cc1)S(=O)(=O)c1ccccc1,69*,-3.3,37,0.6,0.3
COc1cc2c(cc1NS(=O)(=O)N1CCCC1)oc1ccccc12,-95,-5.6*,82*,0.2,2*
Cc1occc1-c1nnc(SCc2nnc(-c3ccc(Cl)cc3)o2)n1C,.,0.18,.,.,.
N/C(=N\S(=O)(=O)c1cccs1)c1ccccc1,-47,.,92*,0.1,1.5
O=C(Nc1nc(-c2ccccc2)cs1)C1COc2ccccc2O1 (centres undefined),35,-1.9,23,0.8,0.7
c1csc(-c2nn3c(-c4ccncc4)nnc3s2)c1,32,.,36,0.6,0.7
CC1CCC(C(=O)c2c(O)c3ccccc3oc2=O)CC1 (centres undefined),24,-3.6,-3,1,0.8
COc1ccc(CNC(=O)C(c2ccncc2)N(C(=O)Cc2cccs2)c2ccccc2C)cc1 (centres undefined),28,-2.6,54*,0.5,0.7
COc1ccccc1NC(=O)c1cnc2n(c1=O)CCS2,0,0.93,-2,1,1
CC(=O)N(C)C1(c2nnnn2CCOC(=O)Nc2cccc3ccccc23)CCCC1,0,0.084,18,0.8,1
COc1ccc(CCNc2ccc(C)cc2)cc1,45,0.87,85*,0.2,0.5
c1ccc(CSc2nnc(-c3ccco3)n2Cc2ccco2)cc1,22,-2.3,78*,0.2,0.8
CCOCCCNC(=O)CCNC(=O)c1cc(OC)c(OC)c(OC)c1,-12,0.043,-4,1,1.1
Cc1ccc(-c2nn(-c3ccccc3)cc2C2CC(c3cccs3)=NN2C(=O)CCCC(=O)O)cc1 (centres undefined),61*,-0.021,9,0.9,0.4
COc1ccc2[nH]c(=O)c(CN(C)C(=O)c3ccncc3)cc2c1,60*,0.42,92*,0.1,0.4
